Experimental data reported in the supplement of paper PMC6555819.

Experiments:
Assay in all cases: PBM binding z-score (relative to random genomic background probes); higher = stronger binding; sequences stand for … in GC…GCGATTGACAGCGTAGAATGAAGG
[1] = tested on: PPARg:RXRa DBDmut IVT, anti-RXR (DBD mutation: RXRa K156A/R161A, NR concentration 270 nM, RXRa partner concentration 90 nM)
Summary of the method: (§1)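 Ligand-free nuclear receptor dimers were applied to custom Agilent 4×180K protein-binding microarrays whose double-stranded probes carried direct-repeat seeds, single-nucleotide variants, half-site ablations and random human genomic background sequences in 34-nt variable regions. Incubation lasted 1 h. Binding z-scores were computed against the random background probes from regression-normalized fluorescence.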

[2] = tested on: PPARg:RXRa IVT, anti-PPARg (NR concentration 270 nM, RXRa partner concentration 90 nM)
Summary of the method: as §1

[3] = tested on: PPARg DBDmut:RXRa IVT, anti-PPARg (DBD mutation: PPARg1 K132A/R137A, NR concentration 270 nM, RXRa partner concentration 90 nM)
Summary of the method: as §1

[4] = tested on: PPARg DBDmut IVT, anti-PPARg (DBD mutation: PPARg1 K132A/R137A, NR concentration 270 nM)
Summary of the method: as §1

[5] = tested on: PPARg homodimer (NR concentration 180 nM)
Summary of the method: as §1

[6] = tested on: PXR:RXRa (NR concentration 270 nM, RXRa partner concentration 90 nM)
Summary of the method: as §1

[7] = tested on: PXR homodimer (NR concentration 270 nM)
Summary of the method: as §1

[8] = tested on: RARa:RXR (NR concentration 270 nM, RXRa partner concentration 90 nM)
Summary of the method: as §1

[9] = tested on: RARa homodimer (NR concentration 270 nM)
Summary of the method: as §1

[10] = tested on: RARb:RXRa (NR concentration 270 nM, RXRa partner concentration 90 nM)
Summary of the method: as §1

[11] = tested on: RARb homodimer (NR concentration 270 nM)
Summary of the method: as §1

[12] = tested on: RARg:RXRa (NR concentration 270 nM, RXRa partner concentration 90 nM)
Summary of the method: as §1

[13] = tested on: RARg homodimer (NR concentration 270 nM)
Summary of the method: as §1

[14] = tested on: RXRa DBDmut IVT, anti-RXR (DBD mutation: RXRa K156A/R161A, NR concentration 90 nM)
Summary of the method: as §1

[15] = tested on: RXRa homodimer (NR concentration 180 nM)
Summary of the method: as §1

[16] = tested on: THRa:RXRa (NR concentration 90 nM, RXRa partner concentration 90 nM)
Summary of the method: as §1

[17] = tested on: THRa homodimer (NR concentration 90 nM)
Summary of the method: as §1

[18] = tested on: VDR:RXRa (NR concentration 270 nM, RXRa partner concentration 90 nM)
Summary of the method: as §1

[19] = tested on: VDR homodimer (NR concentration 270 nM)
Summary of the method: as §1

Sequence: GTAGCAAGGTGAATAGGTCGTTGATGAGTAGGCG
- PBM binding z-score [1]: 1.19
- PBM binding z-score [2]: 1.9
- PBM binding z-score [3]: -0.625
- PBM binding z-score [4]: -1.04
- PBM binding z-score [5]: 0.211
- PBM binding z-score [6]: 0.451
- PBM binding z-score [7]: -0.13
- PBM binding z-score [8]: 1.08
- PBM binding z-score [9]: -0.0167
- PBM binding z-score [10]: 1.74
- PBM binding z-score [11]: 1.48
- PBM binding z-score [12]: 2.35
- PBM binding z-score [13]: 1.1
- PBM binding z-score [14]: -0.689
- PBM binding z-score [15]: 1.56
- PBM binding z-score [16]: 1.36
- PBM binding z-score [17]: -0.149
- PBM binding z-score [18]: 0.451
- PBM binding z-score [19]: -0.287

Sequence: TCTATTAGTTGATTAGGACAACCGAAACAGCGGA
- PBM binding z-score [1]: 2.5
- PBM binding z-score [2]: 0.979
- PBM binding z-score [3]: 0.853
- PBM binding z-score [4]: 1.57
- PBM binding z-score [5]: 1.65
- PBM binding z-score [6]: 0.749
- PBM binding z-score [7]: 0.881
- PBM binding z-score [8]: 0.862
- PBM binding z-score [9]: 2.34
- PBM binding z-score [10]: 0.68
- PBM binding z-score [11]: 0.549
- PBM binding z-score [12]: 0.758
- PBM binding z-score [13]: 0.926
- PBM binding z-score [14]: 1.39
- PBM binding z-score [15]: 0.79
- PBM binding z-score [16]: 1.84
- PBM binding z-score [17]: 1.63
- PBM binding z-score [18]: 1.12
- PBM binding z-score [19]: 1.03

Sequence: ACTTACGGGTCAACCAGGTTATAGCACGCGTATA
- PBM binding z-score [1]: 3.23
- PBM binding z-score [2]: 4.21
- PBM binding z-score [3]: 2.29
- PBM binding z-score [4]: 2.39
- PBM binding z-score [5]: 4.29
- PBM binding z-score [6]: 4.77
- PBM binding z-score [7]: 1.62
- PBM binding z-score [8]: 5.34
- PBM binding z-score [9]: 1.57
- PBM binding z-score [10]: 4.17
- PBM binding z-score [11]: 3.43
- PBM binding z-score [12]: 5.74
- PBM binding z-score [13]: 5.08
- PBM binding z-score [14]: 2.31
- PBM binding z-score [15]: 6.13
- PBM binding z-score [16]: 3.79
- PBM binding z-score [17]: 0.987
- PBM binding z-score [18]: 6.72
- PBM binding z-score [19]: 2.74

Sequence: TCGGACAGGTGAAGGTAACTCAGGTACGCAGTCG
- PBM binding z-score [1]: 2.03
- PBM binding z-score [2]: 1.01
- PBM binding z-score [3]: -0.211
- PBM binding z-score [4]: -0.574
- PBM binding z-score [5]: 0.536
- PBM binding z-score [6]: 0.407
- PBM binding z-score [7]: 0.228
- PBM binding z-score [8]: 0.44
- PBM binding z-score [9]: 0.257
- PBM binding z-score [10]: 1.45
- PBM binding z-score [11]: 1.08
- PBM binding z-score [12]: 0.664
- PBM binding z-score [13]: 1.17
- PBM binding z-score [14]: 0.768
- PBM binding z-score [15]: 0.653
- PBM binding z-score [16]: 1.33
- PBM binding z-score [17]: 0.486
- PBM binding z-score [18]: 0.531
- PBM binding z-score [19]: 0.395

Sequence: CCTAGCAGGACAATCTGGGTCACTCAAGGCTTGA
- PBM binding z-score [1]: 4.78
- PBM binding z-score [2]: 5.33
- PBM binding z-score [3]: -0.134
- PBM binding z-score [4]: -0.424
- PBM binding z-score [5]: 0.6
- PBM binding z-score [6]: 0.609
- PBM binding z-score [7]: -0.664
- PBM binding z-score [8]: 1.67
- PBM binding z-score [9]: -0.343
- PBM binding z-score [10]: 1.42
- PBM binding z-score [11]: 2.13
- PBM binding z-score [12]: 1.2
- PBM binding z-score [13]: 1.42
- PBM binding z-score [14]: 0.379
- PBM binding z-score [15]: 1.09
- PBM binding z-score [16]: 3.07
- PBM binding z-score [17]: 0.761
- PBM binding z-score [18]: 0.704
- PBM binding z-score [19]: 0.0931

Sequence: ACTAGTTGGTCAGCTGAGGTCTCACACAATTCGG
- PBM binding z-score [1]: 1.19
- PBM binding z-score [2]: 0.901
- PBM binding z-score [3]: 0.251
- PBM binding z-score [4]: 0.203
- PBM binding z-score [5]: 0.325
- PBM binding z-score [6]: 0.286
- PBM binding z-score [7]: -0.249
- PBM binding z-score [8]: 0.165
- PBM binding z-score [9]: 0.106
- PBM binding z-score [10]: 1.05
- PBM binding z-score [11]: 1.08
- PBM binding z-score [12]: 0.511
- PBM binding z-score [13]: 0.774
- PBM binding z-score [14]: 0.296
- PBM binding z-score [15]: 0.296
- PBM binding z-score [16]: 2.7
- PBM binding z-score [17]: 0.829
- PBM binding z-score [18]: 0.0458
- PBM binding z-score [19]: -0.0195

Sequence: CGTCCAAGGTCATAGGAGCTCAGTGAAGACAGAT
- PBM binding z-score [1]: 2.78
- PBM binding z-score [2]: 3.29
- PBM binding z-score [3]: 1.43
- PBM binding z-score [4]: -0.573
- PBM binding z-score [5]: 2.6
- PBM binding z-score [6]: 4.27
- PBM binding z-score [7]: 1.07
- PBM binding z-score [8]: 4.66
- PBM binding z-score [9]: 0.0934
- PBM binding z-score [10]: 5.1
- PBM binding z-score [11]: 3.58
- PBM binding z-score [12]: 5.66
- PBM binding z-score [13]: 5.78
- PBM binding z-score [14]: 3.96
- PBM binding z-score [15]: 5.68
- PBM binding z-score [16]: 4.03
- PBM binding z-score [17]: 2.37
- PBM binding z-score [18]: 4.11
- PBM binding z-score [19]: 2.47

Sequence: GGAACGAGGGCATTCGATTTGATAGCATGGCGAT
- PBM binding z-score [1]: 3.33
- PBM binding z-score [2]: 2.39
- PBM binding z-score [3]: 0.437
- PBM binding z-score [4]: -0.411
- PBM binding z-score [5]: 0.257
- PBM binding z-score [6]: 0.991
- PBM binding z-score [7]: 0.161
- PBM binding z-score [8]: 0.538
- PBM binding z-score [9]: -0.351
- PBM binding z-score [10]: 1.96
- PBM binding z-score [11]: 0.884
- PBM binding z-score [12]: 1.28
- PBM binding z-score [13]: 1.49
- PBM binding z-score [14]: 3.11
- PBM binding z-score [15]: 1.01
- PBM binding z-score [16]: 1.09
- PBM binding z-score [17]: -0.234
- PBM binding z-score [18]: 1.73
- PBM binding z-score [19]: 1.9

Sequence: CGAACTAGGTCATTGACAGGACTGTGAATAGTAA
- PBM binding z-score [1]: 7.96
- PBM binding z-score [2]: 8.16
- PBM binding z-score [3]: 2.42
- PBM binding z-score [4]: 3.75
- PBM binding z-score [5]: 1.48
- PBM binding z-score [6]: 1.11
- PBM binding z-score [7]: 0.155
- PBM binding z-score [8]: 1.81
- PBM binding z-score [9]: -0.0382
- PBM binding z-score [10]: 3.43
- PBM binding z-score [11]: 2.4
- PBM binding z-score [12]: 3.66
- PBM binding z-score [13]: 4.03
- PBM binding z-score [14]: 2.31
- PBM binding z-score [15]: 2.35
- PBM binding z-score [16]: 2.49
- PBM binding z-score [17]: 0.524
- PBM binding z-score [18]: 1.65
- PBM binding z-score [19]: 0.706
